Six1-Eya2 blk = Six1/Eya2 interaction inhibition | AlphaScreen GST-Six1/His-Eya2 binding, biochemical; active compounds read low | activity change, % (concentration not given with the values) | Q15475+O00167 | hit rate 0.56% among 360,000; in the data active = activity change below about -65%; inconclusive = mostly about -30% to -63%; note: % is set by controls: 0 for no effect and ±100 for the full control effect
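Six1/Eya2 binding was read as AlphaScreen signal after compounds were pinned into GST-Six1 plus His-tagged Eya2 (5X stock 250/500 nM) in pH 8.0 Tris/NaCl/TCEP buffer, beads added, then incubated 1 h, 37 C, dark.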
G9a inh = inhibitors of human histone lysine methyltransferase G9a; Potency, µM (titrated, usually from 102 µM), inactives show top-dose activity, negative = inhibition, actives largely listed as inhibitors; AID 504332; G9a H3K9 monomethylation, AlphaScreen, 2 h; Q96KQ7; hit rate 8.8% among 350,000; note: potency is the fitted concentration of half-maximal effect; % is set by controls: 0 for no effect and ±100 for the full control effect; nearly all actives have a fitted effect of over 75% in size
Target sequence (Q96KQ7 913-1193 limits assumed): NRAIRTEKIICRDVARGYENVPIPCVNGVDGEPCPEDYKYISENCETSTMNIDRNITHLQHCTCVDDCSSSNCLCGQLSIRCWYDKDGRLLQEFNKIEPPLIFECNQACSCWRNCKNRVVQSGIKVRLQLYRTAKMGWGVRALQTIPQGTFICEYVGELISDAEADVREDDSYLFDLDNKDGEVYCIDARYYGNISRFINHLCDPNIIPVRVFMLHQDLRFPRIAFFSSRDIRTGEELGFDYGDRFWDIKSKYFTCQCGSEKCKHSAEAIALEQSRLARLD
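Enzyme 20 nM + cpd, 15 min RT; add b-H3K9 pep 500 nM / SAM 20 uM; 2 h RT; anti-H3K9me1 Ab 0.5 ug/mL + SA donor / anti-rabbit acceptor beads 20 ug/mL each, 10 min; AlphaScreen read.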
CtBP-E1A blk = blocks the CtBP interaction with E1A | AlphaScreen GST-E1A/His-CtBP binding, 1536-well; active compounds read low | activity change, % (test concentration not listed) | hit rate 0.49% among 340,000 | AID 651724; in the data active = activity change below about -65%; inconclusive = mostly about -30% to -63%; note: % is set by controls: 0 for no effect and ±100 for the full control effect
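AlphaScreen with 125 nM GST-E1A and 125 nM His-CtBP (5X stocks) in Tris pH 8.0, 300 mM NaCl, BSA, Tween 20, TCEP. Compounds preincubated 2 h at 37 deg C, then glutathione donor/nickel acceptor beads added for 1 h at 37 deg C in dark.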
BAZ2B inh = blocks human BAZ2B; AlphaScreen BAZ2B-H3K14Ac peptide displacement; AID 504333; hit rate 4.4% among 360,000; Potency, µM (series often up to 114 µM), inactives show at the top dose activity change, negative = inhibition, most hits filed as inhibitors; note: potency is the fitted concentration of half-maximal effect; % is set by controls: 0 for no effect and ±100 for the full control effect; nearly all actives have a fitted effect of over 60% in size
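Protein-peptide AlphaScreen: BAZ2B 50 nM, b-H3K14Ac 50 nM, 1x PBS pH 7.4 + 0.01% Tween-20. Preincubation 30 min RT; cpd 30 min RT (top 110 uM); beads 20 min RT, light-protected.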
JMJD2A Tudor = inhibitors of human JMJD2A Tudor domain; O75164; AlphaScreen JMJD2A-Tudor / H3K4me3 peptide binding; Potency, µM (series often up to 114 µM), without a hit: at the top dose activity change, negative = inhibition, usual class: inhibitors; hit rate 4.4% among 390,000; AID 504339; note: potency is the fitted concentration of half-maximal effect; % is set by controls: 0 for no effect and ±100 for the full control effect; nearly all actives have a fitted effect of over 50% in size
HP1b chromo inh = HP1-beta chromodomain-methylated histone interaction inhibition | Potency, µM (series often up to 114 µM), without a hit: at the top dose activity change, negative = inhibition, usual class: inhibitors | hit rate 0.56% among 390,000 | AlphaScreen HP1-beta / biotin-H3K9me3 peptide binding; note: potency is the fitted concentration of half-maximal effect; nearly all actives have a fitted effect of over 70% in size
Target sequence (P83916 whole entry, looked up): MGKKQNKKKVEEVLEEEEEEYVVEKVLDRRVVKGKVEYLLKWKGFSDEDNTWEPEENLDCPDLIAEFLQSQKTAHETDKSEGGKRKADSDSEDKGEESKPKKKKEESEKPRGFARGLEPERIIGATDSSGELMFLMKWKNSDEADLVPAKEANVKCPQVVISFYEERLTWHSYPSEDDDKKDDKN
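Compound inhibition of the preformed complex between 50 nM HP1-beta and 50 nM biotinylated H3K9me3 peptide was read by AlphaScreen. Buffer was PBS pH 7.4 with 0.01% Tween-20. Incubations ran 30 min at room temperature, with 10 ug/mL donor/acceptor beads.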
* marks the source's active call; other numbers are inactive results; ! = a repeat was not active; [ ] = dose if it differs, or a comment. Compounds with a hit are over-represented: about 10% of the library has one in this group of screens. Unless noted, calls come from the whole dose curve; as a rule, active = well fitted inhibition curve with a large enough effect; inconclusive = small, poorly fitted or top-dose-only effect; inactive = no such curve, though single readings can be large or run the other way.

COc1ccc(S(=O)(=O)N2CCCCC2)cc1NC(=O)CNc1ccccc1C(C)=O was read as Six1-Eya2 blk -3.2, G9a inh -14.4%[12.7 µM], CtBP-E1A blk -6.1, BAZ2B inh 7.1%, JMJD2A Tudor -14.6% and HP1b chromo inh 35.8%.
Screening CCOc1ccc(CN2CCN(S(=O)(=O)c3ccc(NC(C)=O)cc3)CC2)cc1 returned Six1-Eya2 blk -2.5, G9a inh 22.4µM*, CtBP-E1A blk -19.9, BAZ2B inh 25.1µM*, JMJD2A Tudor 7.94µM* and HP1b chromo inh 35.5µM*.
CC1CCc2c(sc(NC(=O)COc3ccccc3C(C)(C)C)c2C#N)C1 (stereo not given) was read as G9a inh 10µM*, BAZ2B inh 1.0%, JMJD2A Tudor -19.0% and HP1b chromo inh -5.1%.
CC(=O)Nc1ccc(NCc2ccc(-c3ccccc3)cc2)cc1 was read as Six1-Eya2 blk -6.1, CtBP-E1A blk -7.0, JMJD2A Tudor -24.0% and HP1b chromo inh 7.0%.
Screening CCOc1ccc(C(=O)CN2CCN(S(=O)(=O)c3ccc(OC)cc3)CC2)cc1 returned Six1-Eya2 blk 4.0, G9a inh 12.6µM*, CtBP-E1A blk 6.1, BAZ2B inh -1.5%, JMJD2A Tudor -32.0% and HP1b chromo inh 50.1%.
O=C(CSc1nnc(SCC(=O)c2ccco2)s1)c1ccco1 was read as Six1-Eya2 blk 0.8, G9a inh -11.9%[59 µM], CtBP-E1A blk -1.5, BAZ2B inh inconclusive, JMJD2A Tudor 20µM* and HP1b chromo inh inconclusive.
Screening CC(=O)c1ccc(N2CCN(C(=O)c3ccc4[nH]c(C)c(C)c4c3)CC2)cc1 returned Six1-Eya2 blk inconclusive, CtBP-E1A blk inconclusive, JMJD2A Tudor inconclusive and HP1b chromo inh -13.9%.
Screening C[C@@H](O)C1NC(=O)[C@H](CCCCN)NC(=O)c2cc([N+](=O)[O-])cc(I)c2OCC[C@@H](C(N)=O)NC1=O (stereo not given in full) returned Six1-Eya2 blk 0.8, G9a inh 8.91µM*, BAZ2B inh inconclusive, JMJD2A Tudor 56.2µM* and HP1b chromo inh -9.5%.
For Fc1ccccc1COc1ccc(Br)cc1CNCC1CCCO1 (stereo not given) the results were Six1-Eya2 blk 4.6, CtBP-E1A blk -8.8, BAZ2B inh inconclusive, JMJD2A Tudor -5.0% and HP1b chromo inh 42.7%.
For CCCN1CNc2c(c(=O)[nH]c(=S)n2CCc2ccc(OCC)c(OCC)c2)C1 the results were JMJD2A Tudor -15.0% and HP1b chromo inh 37.6%.
For COc1ccc2nc3cccc(OC)c3nc2c1 the results were Six1-Eya2 blk -9.9, G9a inh 22.4µM*, CtBP-E1A blk -0.2, BAZ2B inh inconclusive, JMJD2A Tudor -9.4% and HP1b chromo inh 34.4%.
`CCn1nnc(NC(=O)c2ccc(-c3ccc(Cl)cc3)o2)n1` gave Six1-Eya2 blk -5.0, G9a inh 44.7µM*, CtBP-E1A blk -14.5, BAZ2B inh -5.7%, JMJD2A Tudor inconclusive and HP1b chromo inh 32.5%.
Cn1c(=O)c(=O)n(C)c2cc(N3CCCC3)c(NS(=O)(=O)c3ccc(F)cc3)cc21 was read as Six1-Eya2 blk -8.1, G9a inh 39.8µM*, CtBP-E1A blk -22.0, BAZ2B inh -16.7%[57.1 µM], JMJD2A Tudor -23.7% and HP1b chromo inh 50.3%.
COc1ccccc1N1CCN(C2CCCCC2NS(=O)(=O)c2ccccc2)CC1 (stereo not given) was read as Six1-Eya2 blk -11.0, G9a inh -8.5%, CtBP-E1A blk -12.7, BAZ2B inh -28.9%, JMJD2A Tudor -28.6% and HP1b chromo inh 15.6%.
`CCC(=O)Nc1nc(C)nc(C)c1C(C)=O` gave Six1-Eya2 blk 4.7, G9a inh 44.7µM*, CtBP-E1A blk 0.8, BAZ2B inh -21.2%, JMJD2A Tudor -16.4% and HP1b chromo inh 8.4%.
`CCN=C(Nc1ccc2c(c1)OCO2)SC1CC(=O)N(c2ccccc2F)C1=O` (stereo not given) gave Six1-Eya2 blk 0.3, G9a inh 18.8%, CtBP-E1A blk 0.3, BAZ2B inh 2.7%, JMJD2A Tudor -0.7% and HP1b chromo inh 7.0%.
`CCOC(=O)C1=C(COC(=O)Cc2ccccc2[N+](=O)[O-])NC(=O)NC1C` (stereo not given) gave Six1-Eya2 blk 8.0 and CtBP-E1A blk -3.5.
O=[S+]([O-])(/C=C/c1nc(Nc2cc(F)cc(F)c2)c2ncn(CC(F)F)c2n1)c1ccccc1 was read as JMJD2A Tudor -15.1%.

Bioassay records deposited in PubChem by National Center for Advancing Translational Sciences (NCATS).
